# From PubChem
# A selection: hits, their analogues and other compounds. The true share with any hit is near 3.1%.
# p53null 39C tox: selectivity test: cytotoxicity in p53 null cells, nonpermissive temperature | Potency, µM (highest dose often 46.1 µM), inactives show top-dose activity, negative = cell killing, usual class: cytotoxic | H1299 p53-null (neo) cells, 39C, ATPlite viability, 24 h | 0.97% of 55,000 active;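 further: 0% = DMSO only and -100% = full killing by 100 µM tamoxifen; nearly all actives have a fitted effect of over 50% in size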
#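 Temperature-shift cytotoxicity format: compound titrations on p53-null or A138V-expressing H1299 cells held 24 hr at 39C, cell ATP then measured, AC50 from Hill model.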
# PMP22 txn prim: modulators of PMP22 gene transcription in S16 Schwann cells; AID 1508649; Potency, µM (doses to about 57.5 µM), for the others: top-dose activity change, negative = inhibition, most hits filed as inhibitors; S16 Pmp22-F2sN Schwann cells, FLuc/NLuc coincidence luminescence, 24 h; 2% of 43,000 active; active means clear falling dose curves in both reporters; inconclusive means both reporters move, but less clearly or upward; inactive means either reporter flat; the % is the NLuc reporter signal
#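 Luminescent read-out of sequential FLuc and NLuc signals from a reporter embedded in the Pmp22 3' UTR of S16 Schwann cells, taken after 24 h compound exposure at 37C; compounds reducing both signals score as inhibitors of expression.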
# S16 F2sN tox: S16 Schwann cell cytotoxicity. 0.48% of 43,000 active. S16 Pmp22-F2sN Schwann cells (luciferase reporters placed in the Pmp22 gene) viability, CellTiter-Glo, 24 h. AID 1508642. Potency, µM (top dose mostly 57.5 µM), without a hit: top-dose activity change, negative = cytotoxicity, most hits filed as cytotoxic; further: nearly all actives have a fitted effect of over 65% in size
#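 CellTiter-Glo counter-screen, qHTS, 1536-well. Cells: S16(c9) Pmp22-F2sN, 500-1,000/well in DMEM + 10% FBS. Cpd 23 nL pin transfer, 24 h, 37C/5% CO2. Read: luminescence, CCD imager.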
# mTORC1 inh: mTORC1 pathway inhibition measured by phospho-rpS6; Tsc2-/- p53-/- MEF, phospho-rpS6 immunofluorescence/PI, 24 h; 0.78% of 44,000 active; AID 493208; Potency, µM (series often up to 38.3 µM), for the others: at the top dose activity change, negative = inhibition, hits mostly inhibitors;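 further: plate controls were DMSO for no effect and rapamycin for full effect; nearly all actives have a fitted effect of over 50% in size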
#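 Tsc2-/-, p53-/- mouse embryonic fibroblasts (empty-vector line) exposed to compound 24 hrs at 37 C, fixed, immunostained for phospho-rpS6 and counterstained with propidium iodide. Acumen laser scanning gives % positive cells from Alexa 488/PI ratio, thresholded using 7.5 nM rapamycin; PI count gives viability.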
# OvCa metastasis: blocks SKOV3ip1 adhesion and invasion in omental model. SKOV3ip1-GFP adhesion/invasion on 3D omental model, fluorescence. Potency, µM (series often up to 45.8 µM), inactives show top-dose activity change, negative = inhibition, usual class: inhibitors. 0.1% of 46,000 active;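 further: plate controls were DMSO wells for no effect and tomatine positive control wells for full effect; nearly all actives have a fitted effect of over 65% in size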
#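 A 3D layer of primary human omental fibroblasts, mesothelial cells, fibronectin and collagen I, grown 48 hr, received SKOV3ip1-GFP cells in serum-free medium plus compounds at 0.36-46 umol/L. After 2 hr RT and 16 hr 37 C, fixed adherent GFP cells were counted; normalized to DMSO and tomatine.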
# p53null 32C kill: selectivity test: cytotoxicity in p53 null cells, permissive temperature; Potency, µM (series often up to 46.1 µM), without a hit: at the highest dose activity change, negative = cytotoxicity, hits mostly cytotoxic; AID 903; H1299-neo p53 null cells, ATP luminescence, 24 h, 32C; 0.62% of 55,000 active;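 further: 0% = DMSO only and -100% = full killing by 100 µM tamoxifen; nearly all actives have a fitted effect of over 55% in size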
#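 ATP-content luminescence in p53-null H1299-neo cells after 24 h compound exposure (up to 46 uM) at 32C permissive temperature; 0% and 100% killing set by DMSO and 100 uM tamoxifen; Hill-equation AC50.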
# Active calls of the source: *; i = inactive; ? = inconclusive; nt = no result shown. Unless noted, the call rests on the fitted dose curve; in most records, active means well fitted curve in the direction sought with a large enough effect; inconclusive means small, poorly fitted or top-dose-only effect, or another doubt; inactive means no such curve, though single readings can be large; an effect the other way counts as inactive or inconclusive. Unless noted, on the % scale 0 is the no-effect control and ±100 the full control effect; potency means the concentration at half of the fitted maximal effect.
SMILES,p53null 39C tox,PMP22 txn prim,S16 F2sN tox,mTORC1 inh,OvCa metastasis,p53null 32C kill
CCC(C)Cn1c(/C=C/c2ccccc2)nc2ccccc21 (centres undefined),10µM*,?,-21%,-22%,-4%,?
CC(C)=CC[C@@H](O)C1=CC(=O)c2c(O)ccc(O)c2C1=O,nt,nt,nt,nt,8%,nt
O=S(=O)(Nc1cccc(-c2ccc(N3CCCCC3)nn2)c1)c1cccs1,10µM*,nt,nt,1%,12%,16µM*
Cc1cc(CS(=O)(=O)c2ccccc2)cc(OCc2ccc(CN3CCC[C@H]3CO)cc2)c1,nt,nt,nt,nt,29%,nt
COc1ccc(Nc2c3c(nc4ccc(NC(=O)c5ccc(F)cc5)cc24)CCCC3)cc1OC,-22%,?,?,0%,?,?
COc1ccc(NC(=O)CSc2nnc(NC(=O)NC3CCCCC3)s2)cc1OC,11µM*,-28%,6%,2%,-15%,13µM*
C/C(=N\Nc1nc2ccccc2[nH]1)c1cc2ccccc2o1,?,nt,nt,nt,nt,10µM*
CCc1ccc(NC(=O)CSc2nnc3[nH]c(=O)cc(-c4ccccc4)n23)cc1,?,-18%,-12%,-3%,3%,2.5µM*
CCOC(=O)c1c(C)oc2nc(C)nc(NCCc3ccc(Cl)cc3)c12,-3%,-35%,14%,?,10%,0%
Clc1ccc(-c2cn3cc(Cc4ccccc4)sc3n2)cc1,16µM*,10%,23%,-4%,5%,?
C[C@]12CC[C@@H]3c4ccc(O)cc4C[C@@H](CCCCCCCCCS(=O)CCCC(F)(F)C(F)(F)F)[C@H]3[C@H]1CC[C@H]2O (some centres undefined),nt,nt,nt,nt,-18%,nt
COC(=O)[C@]12CCC(C)(C)C[C@@H]1[C@@H]1C(=O)C=C3[C@@]4(C)C=C(C#N)C(=O)C(C)(C)[C@@H]4CC[C@@]3(C)[C@]1(C)CC2,nt,nt,nt,nt,2.3µM*,nt
Oc1ccc(NCc2ccc(OCc3ccccc3Cl)cc2)cc1,?,?,?,16µM*,i,?
COc1ccc(-c2c(C)nn3c(C(F)(F)F)cc(-c4ccc(Br)cc4)nc23)cc1,-12%,-15%,-8%,-2%,5%,2%
CCCN(CCC)CC(O)Cn1cc(/C=C/C(=O)c2ccc(OCC)cc2)c2ccccc21 (centres undefined),20µM*,?,?,?,-19%,?
COc1ccc(Nc2cc(C)nc(-n3nc(C)cc3C)n2)cc1Cl,?,5.5µM*,?,?,3%,-7%
CCOC(=O)c1ccc(N2C(=O)c3n[nH]c(-c4cccs4)c3C2c2cccc(F)c2)cc1 (centres undefined),?,?,-17%,18µM*,?,89%
Cc1ccc2nc(N(Cc3cccnc3)C(=O)CCS(=O)(=O)c3ccccc3)sc2c1,8%,?,18µM*,-5%,39%,-4%
COc1ccc(S(=O)(=O)Nc2cccc(-c3ccc(N4CCCC4)nn3)c2)cc1OC,-10%,nt,nt,0%,-1%,11%
COc1cc(C(=O)N(CCCN(C)C)c2nc3c(OC)cccc3s2)cc(OC)c1OC,-19%,?,-1%,18µM*,0%,1%
CC(C)CS(=O)(=O)c1oc(-c2ccc(F)cc2)nc1S(=O)(=O)c1ccccc1,3.2µM*,?,4.5µM*,0.74µM*,?,?
Nc1nc(NCCNc2ncc(-n3ccnc3)c(-c3ccc(Cl)cc3Cl)n2)ccc1[N+](=O)[O-],nt,nt,nt,nt,-7%,nt
O=C(NCCCCN1CCOCC1)c1cc2ccccc2o1,nt,nt,nt,nt,-7%,nt
CCCCCCn1c(/C=C/c2ccccc2)nc2ccccc21,13µM*,-50%,-20%,8%,0%,-22%
CCOc1ccc(N2CC(c3nc4ccccc4n3CCC3CCCCC3)CC2=O)cc1 (centres undefined),35%,?,-29%,8%,4%,24%
SMILES,p53null 39C tox,PMP22 txn prim,S16 F2sN tox,mTORC1 inh,OvCa metastasis,p53null 32C kill
CCOC(=O)c1c(C)oc2c(Cl)cc(NS(=O)(=O)c3ccc(Cl)c(C)c3)cc12,5µM*,?,7%,-25%,?,58%
CCOCc1cc(CN2CCN(c3cccc(C(F)(F)F)c3)CC2)c(O)c2ncccc12,?,4.5µM*,?,?,-13%,?
CCOC(=O)c1ccc(NC(=O)c2oc3ccc4c(c3c2C)C(=O)CC(C)(CC)O4)cc1 (centres undefined),3.2µM*,?,2%,-6%,-4%,?
CCc1ccc(S(=O)(=O)Nc2cccc(-c3ccc(N4CCCCC4)nn3)c2)s1,13µM*,nt,nt,0%,0%,16µM*
COc1cc(C(=O)NCC(c2cccnc2)N2CCN(c3ccc(F)cc3)CC2)cc(OC)c1OC (centres undefined),16µM*,7%,10%,3%,1%,-22%
CCCNC(=O)c1ccc2c(c1)nc1n2CCCCC1,10µM*,-7%,-3%,-10%,i,13µM*
Cc1c(Cl)cccc1Nc1sc(C(=O)c2ccccc2)c(N)c1S(=O)(=O)c1ccccc1,0%,-19%,-5%,0%,i,10%
Cc1c(Cn2c(C)nc3c(C(=O)O)cc(N4CCOCC4)cc32)cccc1C(F)(F)F,nt,nt,nt,nt,16%,nt
CCN1CCN(CCCNC(=O)Cn2c(-c3cccs3)cc3ccccc32)CC1,-1%,?,?,-10%,-4%,5%
CC(C)(N)c1ccc(-c2nc3ccccc3nc2-c2ccccc2)cc1,nt,nt,nt,nt,-2%,nt
COc1cc(C(=O)n2nc(C)c(Sc3ccc(Cl)cc3)c2C)cc(OC)c1OC,?,-4%,13%,10µM*,i,7%
CCCCNc1oc(-c2ccc(COc3ccc(OC)cc3)o2)nc1C#N,7%,-26%,-2%,-8%,-3%,-3%
COc1ccc(OC)c(NC(=O)c2sc3nc4c(cc3c2N)CCCCCC4)c1,?,?,-2%,?,7%,?
CCc1ccc(C2=CC(c3cccc(C)c3)n3c(nc4ccccc43)N2)cc1 (centres undefined),10µM*,?,?,-4%,-7%,10µM*
Cc1oc(-c2cccc(Cl)c2)nc1CN1CCC(C(=O)NC(C)C)CC1,-19%,32%,6%,-6%,-5%,0%
COc1cc2nc(Nc3ccc(C)c(C)c3)nc(N)c2cc1OC,32µM*,?,?,?,?,?
O=C1C(c2c(O)[nH]c3ccccc23)=Nc2ccccc21,nt,nt,nt,nt,-12%,nt
